Measured values from PubChem BioAssay (NCATS).
Several values for one entry are separate records, joined by “and”; a condition that tells them apart may be missing. Equal values may be shown once. Records with an inconclusive call do not appear. Entries that show only a call come without a potency. Some structures have more than one record in an assay (separate samples or runs), and their calls can disagree. Activity calls are given as the source filed them. Calls follow the shape of the full dose curve.

How the values were obtained:
[1] = Cytotoxicity counterscreen for inhibitors of SARS-CoV-2 cell entry (AID 1645845); also: nearly all actives have a fitted effect of over 50% in size; also: potency is read from the fitted curve at half-maximal effect
Method in brief: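 Counterscreen run in the same HEK293-ACE2 line as the pseudotyped-particle entry assay, without particles. Viability after 48 h at 37 C was read as ATP luminescence, scaled between cell-containing and cell-free wells.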

[2] = Primary qHTS to identify inhibitors of SARS-CoV-2 cell entry (AID 1645846); conditions: activity change, negative = inhibition: at 57.1 µM (top of the series) unless noted; also: nearly all actives have a fitted effect of over 45% in size
Method in brief: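 Entry measured by luciferase signal 48 h after adding SARS-CoV-2-S pseudotyped MLV particles to HEK293-ACE2 cells preincubated 1 h with compounds. Normalisation: bald particles and spike particles.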

| SMILES | Potency [1] | activity change, negative = inhibition [2] | Potency [2] |
| --- | --- | --- | --- |
| CC(=O)[C@H]1CC[C@H]2[C@@H]3C=CC4=CC(=O)CC[C@@]4(C)[C@@H]3CC[C@]12C | inactive | -10.8% | – |
| O=C(O)c1ccccc1S | inactive | – | inactive |
| CC(=O)OC(C)OC(=O)C(C)c1ccc(-c2ccccc2)c(F)c1 (stereo not drawn) | inactive | -21.2% | – |
| CC(=O)Nc1ccc(C(=O)O)cc1 | inactive | – | inactive |
| CN(C)CCOC(=O)C(c1ccccc1)C1(O)CCCC1 (stereo not drawn) | inactive | 1% | – |
| COCCOC(=O)C1=C(C)NC(C)=C(C(=O)OC(C)C)C1c1cccc([N+](=O)[O-])c1 (stereo not drawn) | inactive | -23.8% | – |
| O=C1c2ccccc2C(=O)c2c1ccc(O)c2O | inactive | – | inactive |
| O=C(c1ccccc1)c1ccccc1 | inactive | – | inactive |
| C[C@@H]1CN(c2c(F)c(F)c3c(=O)c(C(=O)O)cn(C4CC4)c3c2F)C[C@H](C)N1 | inactive | – | inactive |
| CC(=O)O[C@@H]1CC2C3CCc4cc(OC(=O)c5ccccc5)ccc4C3CCC2(C)[C@H]1OC(C)=O (stereo partly drawn) | inactive | 4.28% | – |
| CCOC(=O)[C@H](CCc1ccccc1)N[C@@H](C)C(=O)N1CCC[C@H]1C(=O)O | inactive | -3.71% and -6.05% | – |
| CCOC(=O)/C=C(C)/C=C/C=C(C)/C=C/c1c(C)cc(OC)c(C)c1C | inactive | -11.5% | – |
| O=C(O)c1cc(N=Nc2ccc(O)c(C(=O)O)c2)ccc1O | inactive | -12.7% | – |
| N[C@@H](Cc1cc(I)c(Oc2ccc(O)c(I)c2)c(I)c1)C(=O)O | inactive | – | inactive |
| COCC(=O)Nc1c(I)c(C(=O)NCC(O)CO)c(I)c(C(=O)N(C)CC(O)CO)c1I (stereo not drawn) | inactive | – | inactive |
| C[C@H](CS)C(=O)N1CCC[C@H]1C(=O)O | inactive | – | inactive |
| COc1cc2c(Nc3ccc(Br)cc3F)ncnc2cc1OCC1CCN(C)CC1 | inactive and 31.6 µM (active) | – | inactive |
| OCCOCCN1CCN(C2=Nc3ccccc3Sc3ccccc32)CC1 | inactive | -1.17% | – |
| COc1ccc(C2C(=O)c3ccccc3C2=O)cc1 | inactive | – | inactive |
| CC(C)=CCC1C(=O)N(c2ccccc2)N(c2ccccc2)C1=O | inactive | -3.84% | – |
| O=C(CS(=O)Cc1ccco1)NC/C=C\COc1cc(CN2CCCCC2)ccn1 (stereo not drawn) | inactive | – | inactive |
| CCCCCCCC(=O)OCC(COC(=O)CCCCCCC)OC(=O)CCCCCCC | inactive | – | inactive |

| SMILES | Potency [1] | activity change, negative = inhibition [2] | Potency [2] |
| --- | --- | --- | --- |
| NNC(=O)c1ccncc1 | inactive | – | inactive |
| CNC(=O)c1c(I)c(NC(C)=O)c(I)c(C(=O)O)c1I | inactive | – | inactive |
| NC(N)=Nc1nc(CSCC/C(N)=N/S(N)(=O)=O)cs1 | inactive | – | inactive |
| CC(=O)OCC(=O)[C@@]1(O)CC[C@H]2[C@@H]3CCC4=CC(=O)CC[C@]4(C)[C@H]3C(=O)C[C@@]21C | inactive | -2.62% and -39.8% | – |
| CCOC(=O)Oc1ccc(CCNC(=O)[C@H](CCSC)NC(C)=O)cc1OC(=O)OCC | inactive | – | inactive |
| CN(C)CCOC(=O)COc1ccc(Cl)cc1 | inactive | – | inactive |
| COc1ccc(C(=O)NCc2ccc(OCCN(C)C)cc2)cc1OC | inactive | -12.5% | – |
| C[N+]1(C)CCCC(OC(=O)C(O)(c2ccccc2)c2ccccc2)C1 (stereo not drawn) | inactive | -26.9% | – |
| CCCCOCCOC(=O)c1cccnc1 | inactive | – | inactive |
| COC(=O)C1=C(C)NC(C)=C(C(=O)OCCc2ccc(N3CCN(C(c4ccccc4)c4ccccc4)CC3)cc2)C1c1cccc([N+](=O)[O-])c1 (stereo not drawn) | inactive | -16.7% | – |
| NC(=O)c1ccc([N+](=O)[O-])cc1Cl | inactive | -5.3% | – |
| Nc1ccc(S(=O)(=O)NC(=O)c2ccccc2)cc1 | inactive | – | inactive |
| O=c1c(-c2ccc(O)cc2)coc2cc(O)cc(O)c12 | inactive | -23.9% [at 114 µM] | – |
| O=C(O)CCC(=O)O | inactive | – | inactive |
| CCN1CCN(C(=O)N[C@@H](C(=O)N[C@@H]2C(=O)N3[C@@H]2SC(C)(C)[C@H]3C(=O)O)c2ccccc2)C(=O)C1=O | inactive | – | inactive |
| Cc1noc(NS(=O)(=O)c2ccc(N)cc2)c1C | inactive | -11.7% | – |
| Cc1cc(O)cc2c1O[C@](C)(CCC[C@H](C)CCC[C@H](C)CCCC(C)C)CC2 | inactive | – | inactive |
| CC(C)(C)NCC(O)COc1ccccc1OCC1CCCO1 (stereo not drawn) | inactive | 4.08% | – |
| CN1CCC[C@@H]1c1cccnc1 | inactive | – | inactive |
| NS(=O)(=O)c1cc2c(cc1Cl)NC(CC1CCCC1)NS2(=O)=O (stereo not drawn) | inactive | – | inactive |
| Cc1cccc(C)c1NC(=O)c1cc(S(N)(=O)=O)c(Cl)cc1O | inactive | -7.8% | – |
| CC1CCc2c(N3CCC(O)CC3)c(F)cc3c(=O)c(C(=O)O)cn1c23 (stereo not drawn) | inactive | – | inactive |
